The record followed here is paper PMC7862700, “An all-to-all approach to the identification of sequence-specific readers for epigenetic DNA modifications on cytosine”.

Common to all, as to assay: DAPPL (digital affinity profiling via proximity ligation, sequencing); 10 mM Tris-HCl pH 7.5, 50 mM NaCl, 1 mM DTT, 4% glycerol, room temperature, 30 min; GST-TFs on glutathione beads, 16-mer random dsDNA library, 0.1% formaldehyde crosslink after washing; high values mean tight binding
For one experiment, the target named is T1, FEV (Homo sapiens, UniProt Q99581 1-238).
T1 sequence: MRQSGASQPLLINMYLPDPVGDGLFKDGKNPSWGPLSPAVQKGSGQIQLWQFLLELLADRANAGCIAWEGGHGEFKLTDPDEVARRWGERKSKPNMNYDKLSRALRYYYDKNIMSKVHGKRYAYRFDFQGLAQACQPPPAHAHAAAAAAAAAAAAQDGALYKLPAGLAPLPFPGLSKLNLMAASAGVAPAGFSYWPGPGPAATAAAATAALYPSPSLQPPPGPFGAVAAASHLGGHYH
As to conditions: protein: recombinant; tags: N-terminal GST; dsDNA, one strand shown. In a few lines:
(§1)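 Sequencing on an Illumina NextSeq500 followed washing, crosslinking with 0.1% formaldehyde, proximity ligation (BsaI/T4 ligase, 1 h, 37 °C) and PCR amplification of pools that had been incubated for 30 min at room temperature with 200 nmole of a random double-stranded 16-mer DNA library in Tris/NaCl/DTT/glycerol buffer. Each pool held DNA-barcoded human transcription factors, expressed in yeast as GST fusions and captured on glutathione beads, plus a tag-only sample. Binding signal is a hexamer's read frequency for a factor divided by its frequency in the tag-only sample.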

Another experiment deals with ETV5 (Homo sapiens, UniProt P41161 1-510). To be noted: protein: recombinant; tags: N-terminal GST; dsDNA, one strand shown. In a few lines:
as §1

A further experiment concerns the target HSF1 (Homo sapiens, UniProt Q00613 1-529). As to conditions: protein: recombinant; tags: N-terminal GST; chain copies: 3; dsDNA, one strand shown. In a few lines:
as §1

The next experiment deals with T2, SPIC (Homo sapiens, UniProt Q8N5J4 1-248).
T2 sequence: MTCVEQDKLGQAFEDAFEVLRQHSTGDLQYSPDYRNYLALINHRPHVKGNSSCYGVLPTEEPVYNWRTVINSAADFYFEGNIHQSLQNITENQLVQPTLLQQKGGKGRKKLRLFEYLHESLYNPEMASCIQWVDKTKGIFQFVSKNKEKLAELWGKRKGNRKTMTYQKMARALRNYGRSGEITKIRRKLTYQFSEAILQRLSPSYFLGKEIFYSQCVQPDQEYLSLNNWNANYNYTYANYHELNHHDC
As to conditions: protein: recombinant; tags: N-terminal GST; dsDNA, one strand shown. In a few lines:
as §1

Another experiment addresses ELF4 (Homo sapiens, UniProt Q99607 1-663). To be noted: protein: recombinant; tags: N-terminal GST; dsDNA, one strand shown. Put shortly: as §1
For a further experiment, the target named is T3, ELK4 (Homo sapiens, UniProt P28324-2 1-405).
T3 sequence: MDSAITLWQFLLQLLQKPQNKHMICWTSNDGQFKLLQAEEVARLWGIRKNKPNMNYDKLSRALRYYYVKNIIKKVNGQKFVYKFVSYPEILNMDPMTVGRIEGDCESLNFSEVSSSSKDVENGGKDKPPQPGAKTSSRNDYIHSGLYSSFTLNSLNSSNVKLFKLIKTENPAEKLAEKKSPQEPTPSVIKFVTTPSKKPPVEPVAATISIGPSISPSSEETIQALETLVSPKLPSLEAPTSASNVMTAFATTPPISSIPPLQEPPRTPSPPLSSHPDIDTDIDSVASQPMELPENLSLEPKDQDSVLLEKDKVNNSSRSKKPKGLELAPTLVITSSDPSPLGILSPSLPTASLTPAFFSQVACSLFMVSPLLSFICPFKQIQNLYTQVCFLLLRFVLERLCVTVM
To be noted: protein: recombinant; tags: N-terminal GST; dsDNA, one strand shown. Put shortly:
as §1

The target of another experiment is T4, ETV2 (Homo sapiens, UniProt O00321 1-342).
T4 sequence: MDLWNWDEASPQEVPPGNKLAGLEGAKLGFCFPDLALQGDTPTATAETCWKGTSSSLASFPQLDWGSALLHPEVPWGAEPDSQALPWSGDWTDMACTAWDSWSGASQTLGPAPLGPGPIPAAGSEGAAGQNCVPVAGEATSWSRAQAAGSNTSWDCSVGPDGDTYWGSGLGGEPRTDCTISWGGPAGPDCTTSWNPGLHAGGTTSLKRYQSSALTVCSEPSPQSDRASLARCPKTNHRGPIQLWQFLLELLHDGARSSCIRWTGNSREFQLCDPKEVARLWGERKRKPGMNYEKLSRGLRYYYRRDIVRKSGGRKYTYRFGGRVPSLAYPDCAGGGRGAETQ
As to conditions: protein: recombinant; tags: N-terminal GST; dsDNA, one strand shown. In a few lines: as §1

A further experiment deals with T5, ELF3 (Homo sapiens, UniProt P78545 1-371).
T5 sequence: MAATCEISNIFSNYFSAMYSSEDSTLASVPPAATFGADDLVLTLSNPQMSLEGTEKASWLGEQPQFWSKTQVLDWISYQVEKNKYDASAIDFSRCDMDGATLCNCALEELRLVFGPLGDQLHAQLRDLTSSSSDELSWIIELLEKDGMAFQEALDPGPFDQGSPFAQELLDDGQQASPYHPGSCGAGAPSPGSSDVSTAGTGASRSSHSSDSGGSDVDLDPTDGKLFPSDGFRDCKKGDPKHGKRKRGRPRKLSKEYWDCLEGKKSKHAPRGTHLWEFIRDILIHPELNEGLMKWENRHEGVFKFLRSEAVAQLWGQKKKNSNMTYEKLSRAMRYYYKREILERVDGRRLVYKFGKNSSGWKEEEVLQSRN
As to conditions: protein: recombinant; tags: N-terminal GST; dsDNA, one strand shown. In a few lines: as §1

The next experiment has as its target CRX (Homo sapiens, UniProt O43186 1-299). To be noted: protein: recombinant; tags: N-terminal GST; dsDNA, one strand shown. Put shortly: as §1
The target in a further experiment is ETV1 (Homo sapiens, UniProt P50549 1-477). As to conditions: protein: recombinant; tags: N-terminal GST; dsDNA, one strand shown. Put shortly: as §1
Chain of ETV1 (P50549 whole entry): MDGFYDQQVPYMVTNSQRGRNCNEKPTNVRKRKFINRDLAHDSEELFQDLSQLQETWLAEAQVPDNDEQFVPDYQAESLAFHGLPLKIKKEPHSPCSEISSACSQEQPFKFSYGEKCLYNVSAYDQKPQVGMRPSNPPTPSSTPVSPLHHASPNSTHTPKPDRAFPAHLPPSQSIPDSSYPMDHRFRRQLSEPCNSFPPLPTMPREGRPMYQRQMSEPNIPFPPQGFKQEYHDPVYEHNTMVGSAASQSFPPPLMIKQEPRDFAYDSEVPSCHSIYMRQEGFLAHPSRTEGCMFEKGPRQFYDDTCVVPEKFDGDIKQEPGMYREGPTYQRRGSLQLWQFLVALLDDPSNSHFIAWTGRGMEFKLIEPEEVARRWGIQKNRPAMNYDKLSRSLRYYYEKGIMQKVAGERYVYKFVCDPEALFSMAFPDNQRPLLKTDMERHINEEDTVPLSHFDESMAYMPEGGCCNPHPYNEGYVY
The target of another experiment is T6, ERF (Homo sapiens, UniProt P50548 1-548).
T6 sequence: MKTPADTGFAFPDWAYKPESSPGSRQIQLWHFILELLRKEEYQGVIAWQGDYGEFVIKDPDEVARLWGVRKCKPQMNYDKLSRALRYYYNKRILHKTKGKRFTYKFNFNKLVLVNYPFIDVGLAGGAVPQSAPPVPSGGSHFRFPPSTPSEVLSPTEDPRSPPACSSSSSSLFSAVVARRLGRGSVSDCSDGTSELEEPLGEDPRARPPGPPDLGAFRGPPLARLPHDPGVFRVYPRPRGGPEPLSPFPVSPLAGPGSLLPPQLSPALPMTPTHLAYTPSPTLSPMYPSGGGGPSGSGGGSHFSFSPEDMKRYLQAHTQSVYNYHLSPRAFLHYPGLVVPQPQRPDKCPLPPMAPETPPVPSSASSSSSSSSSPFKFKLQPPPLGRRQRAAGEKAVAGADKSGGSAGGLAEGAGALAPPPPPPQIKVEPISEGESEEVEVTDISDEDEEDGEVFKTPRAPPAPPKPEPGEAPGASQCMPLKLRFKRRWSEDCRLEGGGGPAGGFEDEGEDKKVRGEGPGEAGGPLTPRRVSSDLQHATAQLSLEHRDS
As to conditions: protein: recombinant; tags: N-terminal GST; dsDNA, one strand shown. In a few lines: as §1

The next experiment concerns the target T7, ETV3L (Homo sapiens, UniProt Q6ZN32 1-361).
T7 sequence: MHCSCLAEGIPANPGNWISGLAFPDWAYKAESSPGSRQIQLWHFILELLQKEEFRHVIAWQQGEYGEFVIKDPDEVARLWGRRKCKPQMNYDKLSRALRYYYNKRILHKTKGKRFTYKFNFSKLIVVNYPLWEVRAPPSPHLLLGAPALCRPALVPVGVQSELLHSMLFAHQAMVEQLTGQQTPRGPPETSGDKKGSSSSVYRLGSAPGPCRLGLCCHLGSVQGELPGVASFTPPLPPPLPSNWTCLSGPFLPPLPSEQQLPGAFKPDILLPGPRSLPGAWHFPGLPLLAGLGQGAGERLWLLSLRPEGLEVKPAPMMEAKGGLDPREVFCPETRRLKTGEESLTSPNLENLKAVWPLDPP
To be noted: protein: recombinant; tags: N-terminal GST; dsDNA, one strand shown. In a few lines: as §1

The target in a further experiment is T8, ETS2 (Homo sapiens, UniProt P15036 1-469).
T8 sequence: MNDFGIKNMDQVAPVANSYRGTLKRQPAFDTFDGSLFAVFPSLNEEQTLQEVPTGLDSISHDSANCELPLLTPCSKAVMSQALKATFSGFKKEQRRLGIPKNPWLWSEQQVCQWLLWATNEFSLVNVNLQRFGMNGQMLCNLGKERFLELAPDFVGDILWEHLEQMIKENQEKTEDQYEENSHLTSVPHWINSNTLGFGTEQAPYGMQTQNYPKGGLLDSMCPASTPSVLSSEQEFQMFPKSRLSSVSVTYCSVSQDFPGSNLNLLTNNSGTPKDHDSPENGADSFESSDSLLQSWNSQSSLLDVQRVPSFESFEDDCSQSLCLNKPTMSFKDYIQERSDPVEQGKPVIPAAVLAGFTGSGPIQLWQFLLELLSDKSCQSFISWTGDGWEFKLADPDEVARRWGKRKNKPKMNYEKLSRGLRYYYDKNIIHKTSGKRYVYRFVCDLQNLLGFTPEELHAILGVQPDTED
As to conditions: protein: recombinant; tags: N-terminal GST; dsDNA, one strand shown. In a few lines: as §1

Another experiment concerns the target T9, SPDEF (Homo sapiens, UniProt O95238 1-335).
T9 sequence: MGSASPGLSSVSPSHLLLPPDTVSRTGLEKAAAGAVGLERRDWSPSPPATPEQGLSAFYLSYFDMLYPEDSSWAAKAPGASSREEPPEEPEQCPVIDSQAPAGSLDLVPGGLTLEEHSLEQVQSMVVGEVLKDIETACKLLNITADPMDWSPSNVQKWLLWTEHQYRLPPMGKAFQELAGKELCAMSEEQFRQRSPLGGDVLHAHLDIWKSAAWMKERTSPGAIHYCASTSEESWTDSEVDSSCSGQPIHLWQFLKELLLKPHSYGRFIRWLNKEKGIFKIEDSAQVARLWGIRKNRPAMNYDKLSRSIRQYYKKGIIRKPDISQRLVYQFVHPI
To be noted: protein: recombinant; tags: N-terminal GST; dsDNA, one strand shown. Put shortly:
as §1

In another experiment the target is T10, ETV7 (Homo sapiens, UniProt Q9Y603 1-341).
T10 sequence: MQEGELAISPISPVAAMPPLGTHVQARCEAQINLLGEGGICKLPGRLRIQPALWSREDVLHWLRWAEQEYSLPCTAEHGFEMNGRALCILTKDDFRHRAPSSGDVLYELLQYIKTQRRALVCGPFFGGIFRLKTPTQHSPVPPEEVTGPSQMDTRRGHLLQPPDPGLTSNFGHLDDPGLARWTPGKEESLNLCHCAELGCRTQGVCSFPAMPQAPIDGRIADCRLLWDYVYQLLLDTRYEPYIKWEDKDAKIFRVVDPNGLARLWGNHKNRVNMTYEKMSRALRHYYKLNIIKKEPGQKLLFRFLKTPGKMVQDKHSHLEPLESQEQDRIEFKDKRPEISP
As to conditions: protein: recombinant; tags: N-terminal GST; dsDNA, one strand shown. Put shortly:
as §1

The target in a further experiment is T11, ELF5 (Homo sapiens, UniProt Q9UKW6-2 1-255).
T11 sequence: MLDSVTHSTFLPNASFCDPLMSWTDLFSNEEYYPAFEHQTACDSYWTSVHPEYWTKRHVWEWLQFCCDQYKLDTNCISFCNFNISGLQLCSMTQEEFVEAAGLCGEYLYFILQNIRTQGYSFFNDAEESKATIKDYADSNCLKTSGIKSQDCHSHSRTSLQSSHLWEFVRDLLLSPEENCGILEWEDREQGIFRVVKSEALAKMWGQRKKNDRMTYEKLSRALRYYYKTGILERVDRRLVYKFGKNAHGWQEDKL
To be noted: protein: recombinant; tags: N-terminal GST; dsDNA, one strand shown. Put shortly:
as §1

The target of a further experiment is T12, ETV3 (Homo sapiens, UniProt P41162-2 1-143).
T12 sequence: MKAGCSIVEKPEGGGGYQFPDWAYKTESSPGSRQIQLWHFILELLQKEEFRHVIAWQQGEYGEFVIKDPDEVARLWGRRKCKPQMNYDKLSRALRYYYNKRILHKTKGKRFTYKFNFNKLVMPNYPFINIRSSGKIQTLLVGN
As to conditions: protein: recombinant; tags: N-terminal GST; dsDNA, one strand shown. Put shortly: as §1

The next experiment addresses ETV6 (Homo sapiens, UniProt P41212 1-452). As to conditions: protein: recombinant; tags: N-terminal GST; dsDNA, one strand shown. In a few lines:
as §1

Chain of CRX (O43186 whole entry): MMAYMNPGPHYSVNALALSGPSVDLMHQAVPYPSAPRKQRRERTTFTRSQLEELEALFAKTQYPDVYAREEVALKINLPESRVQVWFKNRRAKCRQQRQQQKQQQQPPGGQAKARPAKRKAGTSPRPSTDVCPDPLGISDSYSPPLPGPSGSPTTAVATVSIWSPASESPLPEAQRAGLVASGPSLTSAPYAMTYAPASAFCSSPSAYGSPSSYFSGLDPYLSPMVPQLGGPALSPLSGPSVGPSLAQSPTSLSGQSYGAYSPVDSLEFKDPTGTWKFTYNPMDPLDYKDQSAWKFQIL
Chain of ELF4 (Q99607 whole entry): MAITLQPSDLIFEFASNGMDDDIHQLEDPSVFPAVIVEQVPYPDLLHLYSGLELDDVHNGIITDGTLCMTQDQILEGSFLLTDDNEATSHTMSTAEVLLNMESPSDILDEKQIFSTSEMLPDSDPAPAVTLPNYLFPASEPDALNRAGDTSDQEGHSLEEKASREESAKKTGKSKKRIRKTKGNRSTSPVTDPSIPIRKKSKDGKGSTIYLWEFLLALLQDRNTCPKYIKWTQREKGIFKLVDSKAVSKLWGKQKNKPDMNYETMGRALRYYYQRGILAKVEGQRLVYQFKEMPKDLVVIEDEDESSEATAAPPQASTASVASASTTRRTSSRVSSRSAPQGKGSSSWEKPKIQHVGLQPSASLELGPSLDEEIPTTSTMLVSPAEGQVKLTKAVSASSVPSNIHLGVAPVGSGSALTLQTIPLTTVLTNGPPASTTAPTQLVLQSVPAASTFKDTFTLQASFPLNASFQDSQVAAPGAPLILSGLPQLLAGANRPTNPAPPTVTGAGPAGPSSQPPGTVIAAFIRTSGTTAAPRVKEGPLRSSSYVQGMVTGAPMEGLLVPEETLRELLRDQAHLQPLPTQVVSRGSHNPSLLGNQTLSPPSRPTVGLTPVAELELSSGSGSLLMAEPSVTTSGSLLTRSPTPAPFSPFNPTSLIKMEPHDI
Chain of HSF1 (Q00613 whole entry): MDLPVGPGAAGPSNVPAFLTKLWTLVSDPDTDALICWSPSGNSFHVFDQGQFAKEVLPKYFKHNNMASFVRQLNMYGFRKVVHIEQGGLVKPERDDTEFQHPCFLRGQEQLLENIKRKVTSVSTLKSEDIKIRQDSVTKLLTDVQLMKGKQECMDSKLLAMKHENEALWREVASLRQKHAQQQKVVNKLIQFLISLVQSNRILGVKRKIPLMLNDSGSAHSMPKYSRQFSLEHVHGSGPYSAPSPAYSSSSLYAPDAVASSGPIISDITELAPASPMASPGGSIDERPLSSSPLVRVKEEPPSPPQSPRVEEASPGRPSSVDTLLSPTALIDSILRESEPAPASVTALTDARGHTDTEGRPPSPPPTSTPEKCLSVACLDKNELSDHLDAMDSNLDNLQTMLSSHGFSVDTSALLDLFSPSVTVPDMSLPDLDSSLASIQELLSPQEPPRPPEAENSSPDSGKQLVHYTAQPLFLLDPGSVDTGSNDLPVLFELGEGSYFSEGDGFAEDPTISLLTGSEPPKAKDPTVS
Chain of ETV5 (P41161 whole entry): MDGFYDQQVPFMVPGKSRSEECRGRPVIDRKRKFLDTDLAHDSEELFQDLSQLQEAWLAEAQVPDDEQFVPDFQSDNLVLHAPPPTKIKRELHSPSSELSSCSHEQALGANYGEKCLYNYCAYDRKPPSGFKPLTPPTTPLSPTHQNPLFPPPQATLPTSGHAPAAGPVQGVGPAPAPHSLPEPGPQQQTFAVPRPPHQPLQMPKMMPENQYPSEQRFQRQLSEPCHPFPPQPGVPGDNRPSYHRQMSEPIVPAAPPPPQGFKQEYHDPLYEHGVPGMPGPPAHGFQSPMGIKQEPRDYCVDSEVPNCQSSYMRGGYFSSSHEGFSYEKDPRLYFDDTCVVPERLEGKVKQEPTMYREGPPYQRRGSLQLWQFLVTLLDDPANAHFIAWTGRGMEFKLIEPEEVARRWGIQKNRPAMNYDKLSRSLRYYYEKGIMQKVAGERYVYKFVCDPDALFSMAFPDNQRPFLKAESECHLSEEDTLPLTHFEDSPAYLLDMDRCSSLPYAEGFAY
Chain of ETV6 (P41212 whole entry): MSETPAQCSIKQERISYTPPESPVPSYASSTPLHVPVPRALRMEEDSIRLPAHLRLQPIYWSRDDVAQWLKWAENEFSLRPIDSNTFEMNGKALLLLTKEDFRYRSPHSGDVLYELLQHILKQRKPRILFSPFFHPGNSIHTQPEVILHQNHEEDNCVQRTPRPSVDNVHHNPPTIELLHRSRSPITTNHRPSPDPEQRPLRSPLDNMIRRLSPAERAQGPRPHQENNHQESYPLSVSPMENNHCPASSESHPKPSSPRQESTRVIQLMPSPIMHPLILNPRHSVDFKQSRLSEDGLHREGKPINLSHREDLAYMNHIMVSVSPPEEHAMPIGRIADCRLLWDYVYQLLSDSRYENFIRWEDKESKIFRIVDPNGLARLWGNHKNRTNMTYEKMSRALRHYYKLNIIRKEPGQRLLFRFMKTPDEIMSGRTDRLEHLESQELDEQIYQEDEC

For the sequence CCGAAC, the binding signal with FEV was 1.25 fold enrichment (6-mer frequency, TF over GST control); in the experiment with ETV5, 1.27 fold enrichment (6-mer frequency, TF over GST control); with HSF1 it was 1.54 fold enrichment (6-mer frequency, TF over GST control); with SPIC it was 1.32 fold enrichment (6-mer frequency, TF over GST control); with ELF4, 1.26 fold enrichment (6-mer frequency, TF over GST control); in the experiment with ELK4 it was 1.25 fold enrichment (6-mer frequency, TF over GST control). In addition, the binding signal was 1.36 fold enrichment (6-mer frequency, TF over GST control) with ETV2; 1.25 fold enrichment (6-mer frequency, TF over GST control) with ELF3; 1.17 fold enrichment (6-mer frequency, TF over GST control) with CRX; 1.19 fold enrichment (6-mer frequency, TF over GST control) in the experiment with ETV1; 1.23 fold enrichment (6-mer frequency, TF over GST control) with ERF; 1.27 fold enrichment (6-mer frequency, TF over GST control) with ETV3L. Moreover, the binding signal was 1.26 fold enrichment (6-mer frequency, TF over GST control) in the experiment with ETS2; 1.28 fold enrichment (6-mer frequency, TF over GST control) with SPDEF; 1.14 fold enrichment (6-mer frequency, TF over GST control) with ETV7; 1.21 fold enrichment (6-mer frequency, TF over GST control) with ELF5; 1.18 fold enrichment (6-mer frequency, TF over GST control) with ETV3; 1.28 fold enrichment (6-mer frequency, TF over GST control) with ETV6.
